# Compounds with a hit are over-represented: about 2.7% of the library has one in this group of screens.
# MPTP inh: mitochondrial permeability transition pore inhibitors, primary screen, biochemical, isolated mouse mitochondria, absorbance | Ca2+ swelling absorbance, 30 min | inhibition, % at 10 µM | hit rate 1.4% among 360,000 | AID 602449, 2012;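 active = inhibition of 50% or more, scaled per plate between neutral and stimulator controls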
# ATG4B inhibitor: ATG4B protease inhibitors, primary screen, biochemical, fluorescence, uHTS | ATG4B cleavage of LC3-PLA2, NBD-HPC fluorescence, 1 h | AID 504462, 2011 | Cysteine protease ATG4B (Homo sapiens), Q9Y4P1 | inhibition, % at 8.33 µM | hit rate 0.51% among 340,000; in the data active = inhibition above about 40%
# Target sequence (Q9Y4P1 whole entry, looked up): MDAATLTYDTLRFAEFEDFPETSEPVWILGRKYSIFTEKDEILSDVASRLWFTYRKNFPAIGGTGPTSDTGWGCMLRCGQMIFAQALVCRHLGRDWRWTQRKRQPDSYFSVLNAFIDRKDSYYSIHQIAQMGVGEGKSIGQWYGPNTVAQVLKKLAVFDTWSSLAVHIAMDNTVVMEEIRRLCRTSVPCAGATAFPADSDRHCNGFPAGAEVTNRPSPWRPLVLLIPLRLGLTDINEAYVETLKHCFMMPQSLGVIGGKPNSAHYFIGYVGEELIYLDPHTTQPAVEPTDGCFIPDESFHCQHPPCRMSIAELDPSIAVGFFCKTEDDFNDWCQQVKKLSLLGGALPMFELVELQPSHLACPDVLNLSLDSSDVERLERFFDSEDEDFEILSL
# CFTR F508del cor: F508del CFTR correction, initial screen, CFBE line, single point | CFBE cells, YFP halide quenching; stimulated with forskolin plus potentiator P3; % fluorescence drop versus neutral controls | activity (quench increase), % at 7.58 µM | hit rate 0.36% among 350,000 | AID 720511, 2013;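 active = mean added fluorescence quench of at least 8% versus neutral control, with both replicates also reaching 8%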;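 also: cells transiently co-express mutant CFTR-F508del with the halide-sensitive YFP; corrector assay measuring rescue of mutant channel to the surface after 24 h compound exposure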
# CendR NRP1 mod: modulators of CendR peptide binding to NRP-1, primary screen, biochemical, fluorescence polarization, uHTS | Neuropilin-1 (Homo sapiens), O14786 | FAM-RPARPAR peptide binding to NRP-1 | inhibition, % at 25 µM | hit rate 0.85% among 360,000 | AID 602438, 2012;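 active = inhibition or corrected inhibition above about 18%, plus a signal ratio from 0.5 to 1.5, limit read from the data, passing the limit was not always enough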
# SKN-1 block: suppressors of acrylamide-induced Pgst-4::GFP reporter in worms, primary screen, SKN-1 inhibitor project, whole organism, uHTS, GFP/RFP fluorescence ratio, strain VP596. C. elegans VP596 Pgst-4::GFP/RFP ratio, 24 h. inhibition, % at 21.8 µM. hit rate 0.49% among 360,000;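 active = interference check ratio from 0.5 to 1.5 plus GFP to RFP signal ratio inhibition reaching or exceeding a fixed threshold, cut at about 30% in these data, passing the limit was not always enough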
# A number is an active result; . = inactive; / = no result shown.
SMILES,MPTP inh,ATG4B inhibitor,CFTR F508del cor,CendR NRP1 mod,SKN-1 block
CC(C)C(=O)NC(=S)/C=C1/N(C)c2ccccc2C1(C)C,.,.,.,.,.
O=C(Nc1ccc([N+](=O)[O-])cc1)N1CCc2ccccc2C1,.,.,.,.,.
OCC[C@@H]1C[C@H](O)[C@@H](O)[C@@]2(CCCCO2)O1,.,.,.,27,.
COc1ccc(CCNC(=O)C2CCC(C(C)(C)C)CC2)cc1OC (stereo not drawn),.,.,.,34,.
C[C@H](O)C#Cc1cnc2c(c1)C(=O)N([C@@H](C)CO)C[C@H](C)[C@@H](CN(C)C(=O)c1ccccc1F)O2,/,/,.,/,/
N#Cc1ccccc1NC(=O)COC(=O)CCc1ccccc1,.,.,.,17,.
CC1OC(OCC2OC(Oc3c(-c4ccc(O)cc4)oc4cc(O)cc(O)c4c3=O)C(O)C(O)C2O)C(O)C(O)C1O (stereo not drawn),.,.,.,22,.
CC=Cc1ccc2n(c1=O)C[C@H]1[C@H](CO)[C@@H](C(=O)NC3CCCC3)[C@@H]2N1Cc1ccncc1 (mixture of isomers),/,/,.,/,/
C[C@H](CO)N1C[C@H](C)[C@H](CN(C)CC2CCCCC2)Oc2ccc(NC(=O)Cc3cn(C)c4ccccc34)cc2CC1=O,/,/,.,/,/
O=C1c2ccccc2C(=O)c2c(/C=C/N3CCCCC3)ccnc21,.,.,.,80,.
Cc1cccc(C)c1NC(=O)Nc1cccs1,.,.,/,.,.
Cc1cc(C(=O)N/N=C/c2ccc(N(C)C)cc2)c2ccccc2n1,.,.,8.3,.,.
Fc1ccc(-c2csc(NC(=S)Nc3ccccc3)n2)cc1,.,.,.,.,.
Cc1ccc([N+](=O)[O-])cc1NC(=O)c1ccccc1,.,.,.,.,.
Cc1nn(-c2ccccc2)c(C)c1/C=N/NC(=O)c1cc(C(C)(C)C)[nH]n1,.,.,/,.,.
O=C1CCC[C@@H]2Cc3nc4cc5c(cc4cc3[C@@H]3CCN1[C@H]23)OCO5,.,.,.,24,.
CC(C)Cn1cnc2c(SCc3ccccc3F)nc(N)nc21,.,.,.,26.1,.
C[C@@H]1CCCCO[C@@H](CN(C)C(=O)CCC(F)(F)F)[C@H](C)CN([C@H](C)CO)C(=O)c2cc(NS(=O)(=O)c3cn(C)cn3)ccc2O1,/,/,.,/,/
CC(C)NC(=O)N(C)C[C@@H]1Oc2ccc(NC(=O)c3ccncc3)cc2CC(=O)N([C@H](C)CO)C[C@H]1C,/,/,.,/,/
Cc1c(C(=O)N(Cc2ccccc2)C2CCS(=O)(=O)C2)oc2ccccc12 (stereo not drawn),.,.,.,.,.
O=C(CC1CC1)N1[C@@H](CO)[C@@H]2c3ccccc3N(S(=O)(=O)c3ccccc3)C[C@@H]21,/,/,.,/,/
C[C@@H]1CN([C@H](C)CO)C(=O)c2ccccc2-c2ccccc2CO[C@@H]1CN(C)S(=O)(=O)c1cccs1,/,/,.,/,/
CCOC(=O)C1CCN(Cc2ccc3ccccc3c2)CC1,.,.,.,31,.
CSCCC(NS(=O)(=O)c1ccc2c(c1)OCCO2)C(=O)N(C)Cc1ccc(C)cc1 (stereo not drawn),.,.,.,36.7,.
CC(C)(C)c1cc(C(=O)NN)n(Cc2ccc(F)cc2)n1,.,.,.,.,.
SMILES,MPTP inh,ATG4B inhibitor,CFTR F508del cor,CendR NRP1 mod,SKN-1 block
Cc1ccc(-c2c(C)nn3c(N4CCOCC4)cc(C)nc23)cc1,.,.,.,.,35
COc1ccc(CNC(=O)C2CCN(C(=O)N(C)C)CC2)c(OC)c1,.,.,.,.,.
COc1ccc(C#Cc2ccc3c(c2)[C@@H]2[C@@H](CCN2C(=O)C2CC2)[C@H](CO)N3)cc1,/,/,.,/,/
CC(=O)Nc1nc(C)c(-c2csc(Nc3cccc([N+](=O)[O-])c3)n2)s1,.,.,/,.,.
c1ccc(CNC2CC3CCC2C3)cc1 (stereo not drawn),.,.,.,23.6,.
c1ccc(Nc2ncnc3sc4c(c23)CCC4)cc1,.,.,/,.,.
CCOC(=O)C1CCCN(Cc2ccc(OC)c(OCc3ccccc3)c2)C1 (stereo not drawn),.,.,.,23,.
Cc1ccc([C@@H]2C[C@H]3[C@@H](CN2S(=O)(=O)c2ccc(Cl)cc2)C(=O)C[C@@H](c2cccc(Cl)c2)N3S(=O)(=O)c2ccc(C)cc2)cc1,.,/,.,.,.
CCN(C(=O)CSc1nc2ccccc2c(=O)n1-c1ccccc1F)C1CCS(=O)(=O)C1 (stereo not drawn),.,.,11,.,.
Cc1ccc(-n2c(C)nnc2SCC(=O)Nc2ccccc2)cc1,.,.,/,19.6,.
c1ccc2c(c1)oc1c(Nc3ccc4c(c3)OCO4)ncnc12,.,.,/,.,.
Cc1nn(CCC(=O)O)c2nc(-c3cccnc3)cc(C(F)(F)F)c12,.,.,/,.,.
CCCCOc1ccc(C(=O)CCN2CCCCC2)cc1,.,.,.,.,.
COc1ccc(CN(C(=O)c2oc3ccccc3c2C)C2CCS(=O)(=O)C2)cc1 (stereo not drawn),.,.,/,.,36
Cc1ccc(CNC(=O)CS(=O)(=O)CC(=O)O)cc1,.,.,/,21.1,.
C[C@@H](O)C#Cc1cnc2c(c1)C(=O)N([C@@H](C)CO)C[C@H](C)[C@H](CN(C)C(=O)Nc1ccc(C(F)(F)F)cc1)O2,/,/,.,/,/
N#CC1=C(N)NC(SCc2ccc(Cl)cc2)=C(C#N)C12CCCCC2,.,.,/,29,.
O=C(CCN1C(=O)/C(=C/c2ccc(F)cc2)SC1=S)NNC(=O)c1cccnc1,.,.,/,.,.
COc1ccccc1S(=O)(=O)N1CC[C@@H]2[C@H]1c1cc(-c3ccc(F)cc3)ccc1N(C)[C@H]2CO,/,/,.,/,/
CCOC(=O)N1CCN(C(=O)C[C@@H]2C[C@@]3(C(=O)OCC)CCCC=C3N(Cc3ccccc3)C2=O)CC1,.,/,.,36,.
O=C(NCC[C@@H]1CC[C@H](NC(=O)C2CCCC2)[C@H](CO)O1)c1ccc(F)cc1,/,/,.,/,/
O=C(C[C@H]1CC[C@@H]2[C@H](COC[C@@H](O)CN2Cc2ccc(Oc3ccccc3)cc2)O1)Nc1nccs1,/,/,.,/,/
C/C=C/c1ccc([C@H]2[C@@H](CO)N(C(=O)COC)[C@@H]2CNC(=O)CC)cc1,/,/,8.3,/,/
CCN1C(=O)C2C(c3ccccc3F)NC(Cc3ccc(O)cc3)(C(=O)OC)C2C1=O (stereo not drawn),.,.,/,.,37
CCc1ccc(OCCNc2cc(N3CCNC(C)C3)ccc2[N+](=O)[O-])cc1 (stereo not drawn),.,.,13,.,.
COc1ccc(C(=O)Nc2ccc(NC(=O)c3cccc(OC)c3)cn2)cc1,.,.,.,.,.
CCC(=O)Nc1cccc(C(=O)/C=C/c2cccs2)c1,.,.,.,27,.
Cc1cc(C(=O)Nc2cccc3c2O[C@H](CN(C)S(=O)(=O)c2ccccc2)[C@H](C)CN([C@@H](C)CO)C3=O)n(C)n1,/,/,.,/,/
C[C@H](CO)N1C[C@H](C)[C@@H](CN(C)S(=O)(=O)c2ccccc2)Oc2ccc(NS(=O)(=O)c3ccccc3)cc2CC1=O,/,/,.,/,/

# High-throughput results from PubChem.
